# Reference: PubChem BioAssay AID1159506 (National Center for Advancing Translational Sciences (NCATS), 2015)
# Over roughly 59,000 sequences, the read-out has its median near -0.00055; the lowest 2% begin near -2. This is one part of a sample in which the lowest values are shown more often than they occur.
# Assay: Identification of proteins required for the processing of the EWS-FLI1 nascent transcript;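 further: robust z of luciferase light less the median z of siRNAs with the same seed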
# Settings: TC32 Ewing sarcoma NR0B1-luc vs CMV-luc (EWS-FLI1 target promoter against control promoter), 48 h; screened at 20 nM (by protocol)
# Protocol: Ewing sarcoma (ES) cells depend on the EWS-FLI1 fusion transcription factor for cell survival. Using an assay of EWS-FLI1 activity and genome-wide siRNA screening we have identified proteins required for the processing of the EWS-FLI1 nascent transcript. Parallel genome-wide siRNA-mediated RNAi screens were conducted in Ewing sarcoma TC32 cell lines expressing a luciferase (luc) reporter protein driven by either the promoter of the EWS-FLI1 target gene NR0B1 (TC32-NR0B1-luc) or the CMV promoter (TC32-CMV-luc). Luciferase activity was assessed 48 hours post siRNA-transfection.
# Twenty microl of serum-free media containing Lipofectamine RNAiMax (0.05 microl) was added to wells containing siRNA (0.8 pmol). Lipid and siRNA were allowed to complex for 45 min at ambient temperature before addition of 600 cells in RPMI-1640, 20% FBS to yield final transfection mixtures containing 20 nM siRNA in RPMI-1640, 10% FBS. Luciferase expression was measured using OneGlo (Promega, Madison, WI). The genome-wide screening campaign was conducted using Ambion's human genome library version 4.1 (Ambion, Austin TX). This library targets approximately 21000 human genes, three siRNAs per gene. Each siRNA is arrayed in an individual well of a 384-well plate. Parallel transfections were conducted in TC32-NR0B1-luc and TC32-CMV-luc cell lines and luciferase expression (OneGlo, Promega) was assayed 48 h later on a PerkinElmer Envision 2104 Multilabel plate reader (PerkinElmer, Waltham, MA). Qiagen's AllStars Negative control was incorporated on all screening plates for normalization (16 wells per plate). Qiagen, Germantown, MDsiGL4 was incorporated as a positive transfection control (16 wells per plate) on all plates. […] The raw luciferase data for the NR0B1- and CMV-luc screens were normalized and z-score-MAD transformed using standard methods (Chung et al., 2008). The miRNA-like seed sequence of every siRNA was determined and the median z-score for all siRNA sequences with the same seed sequence was calculated. This z-score was subtracted from the z-score associated with each siRNA with that seed sequence to generate a seed-adjusted z-score value (Z) that was used when the results for the three siRNAs corresponding to each gene were compared (Marine et al., 2012)
row,Sequence,seed-corrected z-score
1,UUCAUAACGAGUUGGAGCC against RPL30,-2.42
2,UUGUCGUGAAAUGAAACUC against TTLL11,-0.262
3,UGAGCAUUUAUUGUGAGUG against OR2T6,-0.244
4,UUCGUUCAGUGGGUUGUCC against SYNGR1,-0.497
5,UUCUCUCAAGCUUCAAUGG against ZNF286A,0.716
6,UGCGCUUACGCUUCUUACC against HIST1H2BB,-0.822
7,UUAACAUGCAAGAAAUGUC against SPO11,2.19
8,UAAGUUUUGAGGAUAGGUG against ZNF117,0.415
9,UCAUCAUCCAAAGAUGUAC against C20orf196,-1.47
10,AAAGAAGUAGAGGUAGGAC against OR6T1,0.724
11,AUAGAUACAGGUGAUGCAG against EGLN2,1.45
12,AAUAUAACGACUAAUGUCC against CTNNBIP1,0.971
13,AAACCUAAGAAUACAAGUU against SAR1A,0.849
14,UUGUGAGCCGACAGGAUGC against PYCR2,-0.604
15,AAUUCCAUGAGGGCCUUCC against CDKN2AIPNLP1,-2.53
16,UCGUCUAAAACCAGGAUGC against ABCC3,-0.496
17,UGUUGUAGCACUCCAACGC against PRKDC,-4.34
18,UUCCCUCUUUGGGUCUUCC against SNX11,0.0123
19,UUGAAGUUUUCAAUUGUGC against CYSLTR2,-0.797
20,UGAGUUUCUCGCACGUCUC against WNT4,-2.44
21,UUUCCCAUCCUUAAAGAGC against PTGS1,-0.201
22,AAGACUUCCAUCUAAGAUC against SLC39A11,-1.62
23,AAAGUGCCCAAAACGAUGG against ATP2B3,0.438

row,Sequence,seed-corrected z-score
1,AAAAGUCCAAACAAUACCC against GPR156,-0.327
2,AUGACAAUCACAUUCCUCU against AKR1B10,0.0562
3,UCAGUAGGCAUUGGAGCGG against CEBPA,-0.0618
4,UAAGGCUUUAGUGAGCUCU against FXN,0.805
5,UUAACUGCAGGCUUAUACU against AKR1B1,-1.42
6,CACCAGGAUGGUUUGGUUG against BRICD5,1.06
7,UUUAGAGCGAGUGGUUAGC against PPHLN1,0.884
8,UAACUUAUCUAAACUACUC against SPAG9,-0.547
9,UGUUUGACCAUUCCGUAUC against VRK1,0.29
10,UGCGGAUCAAGUCUGAGAC against MSH5,-0.442
11,UUAGGGAUGAACCAAGGCA against ATP6V0E1,0.122
12,AUUGGAGAGAGGUUCAUUC against YWHAH,-0.058
13,AUUGCAAAAGUAGAUUUAC against RPL26P30,0.181
14,UGUGGGUUAAAAGUCAGCA against CDK4,-1.59
15,UUAAGUAUUGGAUUUCAUA against DEFB116,0.226
16,UAGAUUUUAAACAUCCUUG against FAS,0.417
17,UAGUAAAUGAACGAAGGCG against MAD2L1,0.0839
18,UGAGUUCCAGGUCUUAUGC against DEFB110,-0.42
19,UGAGUUGAAGGUCUGCCCG against MPND,-0.48
20,UCUGGGUUGAGGUCUACGA against LGALSL,1.22
21,UAUGUUGUGCGGCUCUCCC against SOX15,-2.31
22,UAUAGUUACAUGACUGCUG against SNU13,-6.52
23,UGAGGCUCCAGUUUCAGGC against SLC3A2,1.53

row,Sequence,seed-corrected z-score
1,UUCCGAGUUGCAGAGGUCU against SLURP1,-0.177
2,UGGUAGUUCACGUUGAGCC against CASKIN2,-2.53
3,UCUGGUACUGUGAAGGGUC against TSPYL5,0.606
4,UAUCAUUGCGUGUUGCUGC against BBOF1,0.0553
5,AUCUGAUCCAUAUUCUCCC against DIEXF,0.628
6,UAUCUUGCUGGUGUGUGUG against MAX,-0.878
7,UGUACGAUGAAGGUCAUGC against SLC34A2,-0.00732
8,UGUCUGUUGAUGGCCAAGC against AMELX,0.157
9,UCACAGAUGCCUGUAAAUG against TSACC,-0.571
10,UUUCGUUUGAGAAAUGCGC against MED23,0.711
11,UGACCAUCCAGAAGUAGUU against SPHK1,-0.911
12,UUCUUCAUCAGCUUAACCG against C1QTNF4,-0.00119
13,UAUCUGAAGAUCUAGACUC against ZNF280D,-0.0696
14,UCUCGGAUCAUGAUGUUGU against PIK3CD,0.452
15,UUUGUUAGGAGCUUGUAGG against C1GALT1C1,1.55
16,UUCUGGAUUCUGGGCAUCG against IFI6,-0.197
17,UUCAAUGCAUACAUAGAGC against ZNF585A,0.552
18,UGAGUUUCAUCAUAGUCUG against BMX,-4.87
19,AUGACUUUUAGUGUAAUCC against LOC439994,-2.2
20,UAAGGGACAUCUAAGGAAC against MAML1,-1.38
21,UUUACGACGCAUCUCAGCC against ARCN1,-2.64
22,UCGAUGGUAAGGUAAGAGC against DNMT3B,-2.25
23,AACUCUUCUAUGUCGAAUG against ZNF551,-0.267

row,Sequence,seed-corrected z-score
1,UCUAAUUCCAUACUGAUUC against PRKCQ-AS1,-0.219
2,AAACUUUGGAUGUUUUUGG against PPBP,0.549
3,GAUAGUUGUAGGGUGUGGC against NDUFA3P3,0.165
4,UAUGAAUCCAGAUUGAACU against CXCL1,0.898
5,UUCAGUUCGUAAUCUCUCU against FLOT1,0.706
6,UGAUGAAGUAGGUCACGGC against SLC29A4,0.41
7,UGAAGAUCCAGCAAGUAUC against 6-Mar,0.65
8,UGCAGAUGCGGAAAGCUGC against LOC388692,0.336
9,AUCUAUCUGACCCAAAUCC against HNRNPH1,-2.26
10,UCUAAUACAAGGUUCAUAU against SNRPEP2,-2.56
11,UCCUGGUUCACCAAUUUCU against COL9A1,-0.362
12,UCUAGAGUUAGGGUAUCUG against ARMC5,0.117
13,UGAUGAGAUAGAGCCGUGC against TRIM56,-0.836
14,UUCCUUAGCACCAUUGAUG against MMADHC,1.09
15,UUGGGAUAAUGAUUGUUAC against OR10AG1,-0.676
16,UUGUCUAGAAGAAUUGUCG against TTC3,-0.75
17,UACAUUGAAGCCUAUGGUU against ARF5,0.767
18,UCCUGCUUUAUAACUAGCC against ZNF621,-4.33
19,UAACGAAUAAUCAUCUUCC against ICE1,0.115
20,UGAAUGGACAGUAUCUCUG against CCDC54,-0.774
21,UGUCGUUCAAGGGUCUUCC against IFNE,-0.372
22,UUUAUAAAGAGGGUGGAUC against SGCB,-0.0761
23,UUUAUGGAUCUAAUUGUCG against CBWD1,0.289

row,Sequence,seed-corrected z-score
1,AACGUGUCACCACAUAUGG against MAPK10,-2.05
2,UGCUGAAUGAGGUACGUGC against ZNF550,-0.438
3,UGUCUUCGCACUCUUAUCC against IFRD1,-2.25
4,UGUCAAGUCGGGUUCACCC against CCDC97,-0.229
5,ACCGUUGUAGUCUCCAUCG against ANO1,-11.8
6,UAGCAGAUAGGUCUCAAUG against MYH11,-0.244
7,UACUUUCGCCUCCUCAUCC against CCDC89,1.17
8,UUCUGCUUUGCAUAUCUCC against POU5F1,-2.72
9,UCUGUUUCUCGCGCACUCG against COX7A1,0.0308
10,UAUCUUGAUCUGCCUCUCC against HOXB6,0.291
11,AAAUGUGCUCAAACUGUCU against ARL14,-0.125
12,AUUCGGGAUAUAUAGAUUG against LIN7C,0.308
13,UUCGGCACCAUUCACAGAG against FAM57A,0.0703
14,UUUGCCUCUUUCCUCAACC against ZBTB16,-2.32
15,UUCUUUCCGAUGAUACUGC against PCBP2,-3.36
16,UGUUAAACUGCUAAGGAUG against RPRD2,-0.294
17,UGAACAUCCAGUUCUUCCC against CHERP,-1.4
18,UCAGCAAAAACAUCUCACU against OR4Q3,0.873
19,UUGACAAAAGUGAGGAUCG against LGALS14,0.5
20,UUCGGUUCAUGACAAAUAC against SLC35F5,0.354
21,UGAGUUUCCGUACCACACC against PRDM12,-2.92
22,UUGGGUAUUGUUCUUGACU against SNRPD2,-2.58
23,UUGGUGGAUAUACUCAAUC against EXO5,-2.07

row,Sequence,seed-corrected z-score
1,UUCCUUGUUAGCACAGACC against GSR,-0.669
2,AUAGGUUUCAGAGAGGUGU against CA1,0.901
3,UUUGGGUAAAUAAUCCUUU against C4orf45,-1.15
4,UCUUUGACAAUAUCAACAG against UBE3D,-0.267
5,UCUCUGCUCAAUGUUUUCU against LBH,-2.25
6,UGGUCUAUAGUAUUCAUGC against YTHDF2,-0.0088
7,UCAUUGUCUUCUAUCAAUC against FYN,-0.739
8,UUUAGUUCUUCCCUUAUGG against PDGFC,-0.075
9,UGGUUUUGUACACCUGCUG against TNP2,-0.158
10,AUCUAUUAUGGUUUCGAUC against BAZ1B,-0.12
11,UGAUGAGCGACUCUCCUGG against C9orf142,-0.422
12,UUUUCUACAGCUCUCACUC against CREB3,-2.05
13,UUCGUCCUUAUGCUCUUUC against HOXA7,0.383
14,UGAUCUCCAAUCACAUGCC against ARFGEF2,-0.117
15,UAAUCGAAAAACUUCAAUG against CLN5,-0.147
16,UCAGUUUGGAAUGAGGAGG against LOC345051,-0.469
17,UCAGUGUUGGACUCCAUGC against NR2E3,0.652
18,AUAUCAAUUGUUAUCUUGC against ANKRD30A,0.895
